This is an account of results in PubChem BioAssay AID463173 (ICCB-Longwood Screening Facility, Harvard Medical School, 2010).

Out of some 52,000 compounds screened, about 4,300 (8.3%) were called active. The entries come from a sample that favours actives as a whole. Unmarked numbers belong to inactive results. No stated cut-off is given here; in the data, active means survival mostly below about 52% (no sharp cut-off); inactive means mostly above about 56%.

The test system of this assay is DeltatarO mutant. Nature of the assay: S. aureus survival, RN4220 and DeltatarO strains – OD600, teichoic acid synthesis inhibitors, primary screen (AID 463173). The following applies: S. aureus RN4220 wild type/DeltatarO growth, OD600, 18 h, stronger effect = lower value, screened at 18.75 µg/mL (by protocol).
Take `O=C(COc1ccc(Cl)cc1)Nc1nnc2n1CCS2`: the survival was 124%.
The value for `Cc1ccc(C)c(NC(=O)Cn2cc(S(=O)(=O)c3ccc(F)cc3)c(=O)c3cc(F)ccc32)c1` was 87%.
As for `Cc1ccc(NC(=O)Cn2c(=O)n(CCc3ccccc3)c(=O)c3c4c(sc32)CCCC4)cc1C`, the figure is 97%.
The value for `Cc1oc(CC(C)C)cc1C(N)=O` was 100%; that for `Cc1ccc2cc(CN(CCN(C)C)C(=O)NC3CCCCC3)c(=O)[nH]c2c1` was 101%; that for `Cc1ccccc1NS(=O)(=O)c1ccc(Br)s1` was 109%.
Take `O=C(Nc1ccccc1[N+](=O)[O-])c1csnn1`: the survival was 73%.
The value for `O=C(CCn1c(=O)c2sccc2n(Cc2ccc(F)cc2)c1=O)NCc1ccc2c(c1)OCO2` was 89%.
As for `O=C(NC(=S)NCc1ccccc1)c1ccco1`, the figure is 71%; as for `COc1ccc(CCNC(=O)c2ccc(Cn3c(=O)c4cccn4c4cccnc43)cc2)cc1OC`, 48% (active).
As for `COc1ccc(-c2nc3cccc(C)n3c2NC(C)(C)C)cc1O`, the figure is 109%; as for `Cc1ccc(CCNC(=O)C2COc3ccccc3C2)cc1` (stereo not drawn), 74%.
As to `COc1ccc(C(C(=O)NCc2ccccc2)N(C(=O)Cn2nnc3ccccc32)c2cccc(OC)c2)cc1` (stereo not drawn), the survival was 50%.
As for `CCOc1ccc(NC(=O)c2oc3ccccc3c2NC(=O)Cc2cccs2)cc1`, the survival was 82%.
Regarding `CC(CNC(=O)c1csc2c1CCCCC2)c1ccccc1` (stereo not drawn), the survival was -1% (active).
The value for `COc1ccccc1NC(=O)NC1(C(=O)N2CCCCC2)CCCCC1` was 85%; that for `Cc1nc2c(C(=O)NCc3ccccc3)c[nH]n2c(=O)c1Cc1ccccc1Cl` was 49%.
On to `O=C(Cn1cc(C(=O)C2CCCCC2)c2ccccc21)Nc1ccccc1Cl`, for which the survival was 76%.
For the compound `CC(C)Cn1cc(NC(=O)N2CCN(c3ccc(F)cc3)CC2)c2ccccc2c1=O`, the survival is 99%.
As for `CC1Cc2ccccc2N1S(=O)(=O)c1nnc(NC(=O)c2ccccc2)s1` (stereo not drawn), the figure is 12% (active).
As for `Cc1ccc(C(=O)Nc2ccc(F)cc2)cc1S(=O)(=O)N1CCCCCC1`, the figure is 69%; as for `COC(=O)c1cc2sc(Cl)cc2n1CC(=O)Nc1cc(OC)cc(OC)c1`, 84%; as for `COc1cc(OC)cc(-n2c(=O)c3ccccc3n(CC(=O)NCCc3ccc(OC)c(OC)c3)c2=O)c1`, 83%.
Take `COc1cc(C2C(C(=O)Nc3ccc(Cl)cc3)=C(C)Nc3nc(SC)nn32)cc(OC)c1OC` (stereo not drawn): the survival was 64%.
The value for `Cc1cccc(NS(=O)(=O)c2nnc(NC(=O)C3CCCCC3)s2)c1` was 34% (active).
As for `CCc1ccccc1NC(=O)CSc1nnc(-c2nonc2NC(C)=O)n1C`, the figure is 52%; as for `Cc1ccc(C)c(NC(=O)C2CCN(c3nn4c(=O)cc(C)nc4s3)CC2)c1`, 106%.
The value for `COc1ccc(OC)c(CC2C(=O)Nc3ccc(Br)cc32)c1` (stereo not drawn) was 72%.
For the compound `CCOc1ccc(-n2cc(C(=O)Nc3ccccc3OCC)c3cc(OC)c(OC)cc3c2=O)cc1`, the survival is 61%.
The value for `CCOC(=O)c1c(-c2ccccc2)oc2ccc(NS(=O)(=O)c3ccc(C)cc3C)cc12` was 47%; that for `COc1cc(C2C(C(=O)Nc3ccc(C)cc3C)=C(C)Nc3nc(SCc4ccccc4)nn32)cc(OC)c1OC` (stereo not drawn) was 64%.
The value for `CC(=O)NCCc1nc2ccccc2n1CCCCOc1ccc(Cl)cc1` was 61%; that for `CCOC(=O)c1c(CC(C)C)csc1NC(C)=O` was 71%; that for `COc1ccc(CNC(=O)CCn2c(=O)c3cccn3c3ccc(F)cc32)cc1OC` was 91%.
The value for `CCOC(=O)c1c(NC(=O)c2ccc(OC)cc2)sc2c1CCCCC2` was 2% (active); that for `O=C(NCc1ccccc1)c1cccn1-c1nnc(N2CCCC2)s1` was 55%; that for `Cc1cccc(OCC(=O)Nc2ccc(-c3nc4ccccc4o3)cc2)c1C` was 52% (active).
For the compound `Cc1sc2c(c1C)c(=O)n(CCc1ccccc1)c(=O)n2Cc1ccc(C(C)(C)C)cc1`, the survival was 87%.
The value for `CC(=O)c1cccc(NC(=O)c2sc3nc4c(cc3c2N)CCCC4)c1` was 60%.
As for `CCn1ccc2cc(S(=O)(=O)N3CCCN(C(=O)Nc4cccc(Cl)c4)CC3)ccc21`, the figure is 83%; as for `Cc1c(CNC2CCCCC2)c(C(=O)O)c(C)n1Cc1ccccc1F`, 88%; as for `CCCOc1ccc(C2C(=O)N(C3CCCCC3)CC(=O)N2CCc2ccccc2)cc1OC` (stereo not drawn), 86%.
As for `COc1ccc(C(=O)CSc2nc3cc(C(=O)NC4CCCC4)ccc3c(=O)n2CC2CCCO2)cc1` (stereo not drawn), the figure is 95%.
As for `Cc1cc(C)c2c(=O)[nH]c(SCC(=O)NCCc3ccccc3)nc2n1`, the survival is 61%.
The value for `Cc1nnc2c3ccccc3nc(N3CCN(c4cccc(Cl)c4)CC3)n12` was 92%; that for `COc1ccc(/C=C/C(=O)Nc2ccc(Cl)c(Cl)c2)cc1OC` was 18% (active).
Turning to `COc1ccc(C)cc1NC(=O)c1ccc(NS(=O)(=O)c2c(C)noc2C)cc1`, the survival was 83%.
The value for `O=C(CSc1nc(-c2cccc(F)c2)[nH]c1-c1ccccc1)Nc1ccc2c(c1)OCO2` was 32% (active).
The value for `Cc1ccc(-n2c(=O)c3oc4ccccc4c3n(CC(=O)Nc3ccc(F)c(Cl)c3)c2=O)cc1C` was 65%; that for `COc1ccc2nc3sc(C(=O)NCCc4ccc(Cl)cc4)cc3cc2c1` was 103%.
The value for `Cc1ccc(C)c2sc(NC(=O)c3ccc(S(=O)(=O)N4CCCC4)cc3)nc12` was 25% (active); that for `O=S(=O)(c1ccccc1)c1nc(-c2cccc(Cl)c2)oc1NCc1ccccc1` was 83%; that for `Cc1cccc(Nc2cc(C)nc3nc(-c4ccccc4)nn23)c1` was 95%.
Consider `Cc1ccc(-c2cc(C(F)(F)F)c(C#N)c(SCC(=O)O)n2)cc1`, for which the survival was 66%.
With `CCCCOC(=O)/C(C#N)=C/c1ccc(-c2cccc(C(F)(F)F)c2)o1`, the survival was 46% (active).
In the case of `CCOC(=O)c1c(NC(=O)COc2ccc(Cl)cc2C)sc2c1CCCCC2`, the survival was 75%.
As for `Cc1c(C(=O)N(Cc2ccco2)Cc2ccccc2Cl)oc2ccc(F)cc12`, the figure is 42% (active).
Consider `COc1ccc(Cl)cc1NC(=O)c1nn(C)c2c1CS(=O)(=O)c1ccccc1-2`, for which the survival was 53%.
The value for `CCS(=O)(=O)N1CCc2cc(C(=O)Nc3cccc(C(C)=O)c3)ccc21` was 50%; that for `COc1ccc(NC(=O)Cn2c(=O)n(Cc3nc(C)no3)c(=O)c3cc4c(cc32)OCO4)cc1` was 99%.
For `CCOc1ccc(S(=O)(=O)N2CCN(c3ccc(Cl)c(Cl)c3)CC2)c2ccccc12`, the survival is 168%.
As to `CCCCCOC(=O)c1ccc(Nc2nc(C(=O)OCC)nc3ccccc23)cc1`, the survival was 60%.
As for `COc1ccccc1C(=O)NC1(C(F)(F)F)NC(=O)N(CCc2ccccc2)C1=O` (stereo not drawn), the figure is 73%; as for `CC1=C(c2ccc(C)c(C)c2)S(=O)(=O)N=C1N1CCC(C(=O)NCc2ccccc2C)CC1`, 76%; as for `COc1ccccc1N1CCN(C(=O)c2ccc3c(c2)CCN3S(=O)(=O)c2ccccc2)CC1`, 62%.
As for `O=C(CSc1ncc2c(n1)-c1cc(Cl)ccc1N(Cc1ccccc1)S2(=O)=O)NCCc1ccccc1`, the figure is 89%; as for `O=C(Oc1cccc2cccnc12)c1ccccc1`, 2% (active); as for `COc1cccc(CNC(=O)CN2C(=O)COc3ccc(S(=O)(=O)N4CCOCC4)cc32)c1`, 94%.
Turning to `Cn1nc(CC(=O)Nc2ccc(N3CCN(C(=O)OC(C)(C)C)CC3)cc2)c2ccccc2c1=O`, the survival was 84%.
The value for `Cc1cccc(N(C)C(=O)C(Cc2ccccc2)NS(=O)(=O)c2cccc3nsnc23)c1` (stereo not drawn) was 74%.
The value for `COc1ccc(NC(=O)C2CCCN(S(=O)(=O)c3cccs3)C2)cc1` (stereo not drawn) was 96%; that for `Cc1ccc(N2CCN(C(=O)c3cnn(-c4ccc(C)c(C)c4)c3C3CCNCC3)CC2)c(C)c1` was 55%; that for `O=C(Nc1nnc(S(=O)(=O)N2CCOCC2)s1)c1cccc(F)c1` was 80%.
The value for `Cc1ccc(C)c(NC(=O)CN2C(=O)CSc3nc(C)cc(C)c32)c1` was 103%; that for `O=C(COc1ccc(Cl)cc1)OCc1cc(=O)n2nc(-c3cccs3)sc2n1` was -4% (active); that for `Cc1ccc(-n2c(=O)cc(N3CCN(c4ccccc4Cl)CC3)[nH]c2=O)cc1` was 25% (active).
On to `CCCCN(CCCC)S(=O)(=O)c1ccc(NC(=O)c2c(-c3ccccc3)noc2C)cc1`, for which the survival is 60%.
The value for `Cc1ccc(CCNC(=O)c2c(C)nn(-c3ccc(F)cc3)c2-n2cccc2)cc1` was 67%; that for `COc1cc(C2N=C(N)Nc3nc4ccccc4n32)ccc1OCCC(C)C` (stereo not drawn) was 68%; that for `O=C1C2C3C=CC(C3)C2C(=O)N1CCN1C(=O)C2C3C=CC(C3)C2C1=O` (stereo not drawn) was 101%.
The value for `Cc1cc(Nc2ccc(C(C)C)cc2)nc(-n2nc(C)cc2C)n1` was 90%.
The value for `Cc1ccc(NC(=O)Nc2nnc(SCC(=O)Nc3ccc(F)cc3F)s2)cc1` was 102%; that for `COc1ccccc1N1CCN(CC(O)COc2cc(C)cc(C)c2)CC1` (stereo not drawn) was 71%.
As for `CCN(CC)C(=O)c1c(NC(=O)c2ccccc2F)sc2c1CCC(C(C)(C)C)C2` (stereo not drawn), the survival is -8% (active).
The value for `COc1ccccc1C(=O)Nc1cc2c(cc1N1CCCCC1)n(C)c(=O)n2C` was 78%; that for `COc1ccc(Br)cc1CNC(=O)c1cc(=O)[nH]c2ccc(S(=O)(=O)N3CCCCC3C)cc12` (stereo not drawn) was 82%; that for `Cc1ccc2oc(-c3cccc(NC(=O)c4cccc5c(Cl)cccc45)c3)nc2c1` was 51% (active).
As for `COc1cc(NC(=O)C2CCN(S(=O)(=O)c3ccc4c(c3)oc(=O)n4C)CC2)cc(OC)c1`, the figure is 102%.
As for `COc1ccc(C(=O)COC(=O)c2cc(-c3cccs3)nc3ccccc23)cc1`, the figure is 58%; as for `COc1cc(SC)ccc1C(=O)N1CCn2c3c(c4cc(C)ccc42)CCCC31` (stereo not drawn), 70%.
Consider `Cc1ccc(F)cc1NC(=O)CCSc1nc(-c2ccco2)cc(C(F)(F)F)n1`, for which the survival is 48%.
As for `Cc1ccc(Cl)cc1NC(=O)/C(C#N)=C/c1c(C)n(Cc2ccccc2)c2ccccc12`, the figure is 95%; as for `CCOC(=O)c1nc(Nc2ccccc2OC)c2ccccc2n1`, 44% (active); as for `CCN(CC)S(=O)(=O)c1cccc(C(=O)NCc2ccccc2)c1`, 49%.
As for `CCCn1c(CCCNC(=O)c2ccccc2OC)nc2ccccc21`, the figure is 111%; as for `COc1ccc(CCNC(=O)Cn2ncc3c(=O)oc4ccccc4c32)c(OC)c1`, 89%.
As for `COc1cc(C2c3c(-c4ccccc4O)n[nH]c3C(=O)N2Cc2ccco2)ccc1OCC(C)C` (stereo not drawn), the figure is 7% (active); as for `CCOC(=O)C1CCN(C(=O)CSc2n[nH]c(-c3ccccc3)n2)CC1`, 97%.
